Source: PubChem BioAssay (National Center for Advancing Translational Sciences (NCATS))
D2 PAM-1 – HTS Assay for Positive Allosteric Modulators of the Human D2 Dopamine Receptor: Primary Screen for Potentiators; actives 0.34% (n = 340,000); potentiation, % at 10 µM; HEK293 T-REx D2, calcium flux, EC20 dopamine potentiation; D(2) dopamine receptor (Homo sapiens), P14416; AID 485347, 2010;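 active means potentiation over 3 SD above the plate norm, cut at about 30% in these data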
Target sequence (P14416 whole entry, looked up): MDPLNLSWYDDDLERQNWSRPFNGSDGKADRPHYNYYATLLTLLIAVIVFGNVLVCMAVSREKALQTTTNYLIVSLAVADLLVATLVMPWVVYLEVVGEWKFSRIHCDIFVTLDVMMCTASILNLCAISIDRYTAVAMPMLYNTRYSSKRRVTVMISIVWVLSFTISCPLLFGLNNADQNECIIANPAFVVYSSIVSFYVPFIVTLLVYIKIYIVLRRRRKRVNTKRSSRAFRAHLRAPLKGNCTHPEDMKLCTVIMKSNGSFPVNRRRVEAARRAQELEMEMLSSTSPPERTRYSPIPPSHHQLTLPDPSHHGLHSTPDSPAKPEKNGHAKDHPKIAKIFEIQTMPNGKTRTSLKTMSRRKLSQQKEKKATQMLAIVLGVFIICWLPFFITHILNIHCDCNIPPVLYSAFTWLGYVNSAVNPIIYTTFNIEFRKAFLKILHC
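Using a no-wash calcium dye in inducible, force-coupled HEK293 Trex cells expressing D2, we tracked fluorescence each second for 180 s after compound, then for 180 s after EC20 dopamine to detect augmented signalling.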
D2 ag-1 – Beta-Arrestin HTS for Positive Allosteric Modulators of the Human D2 Dopamine Receptor: Agonists | D(2) dopamine receptor (Homo sapiens), P14416 | DiscoveRx PathHunter D2 beta-arrestin, luminescence, 90 min; 100% = 57 uM dopamine signal | activation, % (no concentration beside the values) | actives 0.084% (n = 360,000) | AID 624465, 2012; in the data active means activation above about 40%; inconclusive means between about 15% and that limit
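DiscoveRx PathHunter D2 beta-arrestin cells (2,100/well) attached overnight, then compound-stimulated 90 min at 37 C in HBSS/10 mM HEPES/0.1% Tween-20 buffer; beta-galactosidase complementation read by luminescence after 1 h at ambient temperature. Dopamine 57 uM final (EC100) as control.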
D2 ag-2 – HTS Assay for Allosteric Agonists of the Human D2 Dopamine Receptor: Primary Screen for Agonists; HEK293 T-REx D2 cells, calcium flux agonist mode; activation, % at 2 µM; actives 0.53% (n = 340,000);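 active means activation over 3 SD above normal in the single-dose calcium agonist read, cut at about 30% in these data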
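In this primary screen, compounds producing a positive calcium signal within 180 s of addition to tetracycline-induced, force-coupled HEK293 Trex D2 cells are flagged; cells are dye-loaded with a no-wash calcium kit beforehand.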
D2 PAM-2 – Beta-Arrestin HTS for Positive Allosteric Modulators of the Human D2 Dopamine Receptor: Potentiators; DiscoveRx D2 beta-arrestin cells, luminescence, 90 min; 100% = 57 uM dopamine signal; potentiation, % (test concentration not listed); actives 0.23% (n = 360,000); AID 624464, 2012; in the data active means potentiation above about 50%; inconclusive means mostly about 30% to 49%
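PathHunter D2 cells, attached overnight at 37 deg C, received compound in DMSO plus dopamine at EC20 (50 nM final) for 90 min at 37 deg C. Beta-arrestin recruitment was read as luminescence after 1 h with detection reagent at ambient temperature.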
D2 antagonist – HTS Assay for Allosteric Antagonists of the Human D2 Dopamine Receptor: Primary Screen for Antagonists | actives 2% (n = 340,000) | HEK293 TREx D2 cells, calcium flux, dopamine EC80 | inhibition, % at 10 µM | AID 485344, 2010 | D(2) dopamine receptor (Homo sapiens), P14416; in the data active means inhibition above about 30%; inactive means below that, where a call was filed
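HEK293 T-REx D2 cells, tet-induced, calcium dye no-wash. Cpd pintool add, 180 s kinetic, then EC80 DA, 180 s kinetic. Ca flux read.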
Large screens that a line does not name were inactive; ! = a repeat was not active. Shown are actives, neighbours in structure and some others; about 2.4% of the full set was active somewhere.

CC(=O)c1cccc(S(=O)(=O)N2CCC(C(=O)OC3CCOC3=O)CC2)c1 (centres undefined)	D2 antagonist 43.4
Cc1ccccc1OCC(O)CN1CCCCC1 (centres undefined)	none
COc1ccccc1CNC(=O)COC(=O)c1n[nH]c2ccccc12	none
COCCNC(=O)CNC(=O)c1nn(-c2ccc(OC)c(Cl)c2)c(=O)c2ccccc12	none
CN(C(=O)c1ccc(Br)o1)C1CCS(=O)(=O)C1 (centres undefined)	D2 antagonist 37
CCOC(=O)N1CCN(Cc2ccc(O)c3ncccc23)CC1	none
O=C(NCC1CCCO1)c1ccc(Cl)c(NS(=O)(=O)c2ccc(F)cc2)c1 (centres undefined)	none (no result: D2 PAM-1, D2 ag-2, D2 antagonist)
CCCN(CCC)CCNC(=O)Cn1cnc2sc(C)c(S(=O)(=O)N3CCN(c4ccccc4OC)CC3)c2c1=O	none (no result: D2 ag-1, D2 ag-2, D2 PAM-2, D2 antagonist)
CCc1ccccc1NC(=O)CN1C(=O)COc2ccc(S(=O)(=O)Nc3ccccc3)cc21	none (no result: D2 ag-1, D2 PAM-2, D2 antagonist)
Cc1ccc(CSCC(=O)Nc2ccccc2C(=O)O)cc1	D2 PAM-2 52.1
CC(C)C(NC(=O)CCNC(=O)c1ccc(C(C)(C)C)cc1)c1nc2ccccc2[nH]1 (centres undefined)	none
CC(=O)Nc1ccc(N/C(N)=N/c2nc(C)cc(C)n2)cc1	none
Cc1ccc(C(C(=O)NC2CCCCC2)N(Cc2ccco2)C(=O)Cc2c[nH]c3ccccc23)o1 (centres undefined)	D2 antagonist 36
CNC(C)C(=O)NC(C(=O)N1CCCC1C(=O)NC1CCCc2ccccc21)C(C)C (centres undefined)	none
CCOc1cc2c(cc1/C=C/c1noc(C)c1[N+](=O)[O-])OC(C)C2 (centres undefined)	D2 ag-2 64
COc1ccc2nc(NC(=O)C3CCN(S(=O)(=O)c4cnc[nH]4)CC3)sc2c1	D2 antagonist 32.3
N#Cc1c(/N=C/C=C/c2ccccc2)sc2c1CCCC2	D2 PAM-1 31, D2 ag-1 inconclusive
CCOc1ccccc1O[C@H](c1ccccc1)[C@H]1CNCCO1	none
CCOC(=O)c1ccc(NC(=O)CC2C(=O)OCCN2CC)cc1 (centres undefined)	D2 antagonist 48
COc1ccc2ccccc2c1/C=N/NC(=O)c1nnn(-c2nonc2N)c1C(C)C	D2 antagonist 35
CC(/C=N/NC(=O)c1ccncc1)=C\c1ccccc1	none
COc1ccccc1CNC1CCN(Cc2ccccc2)CC1	none (no result: D2 PAM-1, D2 ag-2, D2 antagonist)
CC(C)C(=O)NC(=S)Nc1ccc(S(=O)(=O)Nc2nccs2)cc1	D2 antagonist 39
O=C(/C=C\c1ccc2c(c1)OCO2)NC1CC(=O)N(c2cccc(F)c2)C1 (centres undefined)	none (no result: D2 ag-1, D2 PAM-2, D2 antagonist)
COc1ccc(CC(=O)NCc2nc3cccnc3n2Cc2ccc(C)cc2)cc1OC	none (no result: D2 ag-1, D2 PAM-2, D2 antagonist)
CCCNC(=O)C1CCC(CNS(=O)(=O)c2ccc3c(c2)CC(C)N3C(C)=O)CC1 (centres undefined)	D2 antagonist 41
Cc1ccc(CNC(=O)c2nn(C)c(C)c2[N+](=O)[O-])cc1	none
Cn1cnc([N+](=O)[O-])c1Sc1nc(N)nc2c1ncn2C1CC(O)C(CO)O1 (centres undefined)	none (no result: D2 PAM-1, D2 ag-2, D2 antagonist)
O=C(NCc1ccccc1)c1ccc(-c2ccccc2F)o1	D2 PAM-1 32
CCOc1ccc(-c2nc(-c3ccccc3C)no2)cc1	D2 antagonist 52.9 (no result: D2 PAM-1, D2 ag-1, D2 PAM-2)
CCOC(=O)c1cccnc1SCc1cc(=O)n2ccccc2n1	none
CCSc1nnc(-c2sc3nnc(-c4ccccc4)c(-c4ccccc4)c3c2N)o1	D2 ag-2 39
CCOC(=O)C1CCCN(C(=S)NC2CCCCC2)C1 (centres undefined)	none (no result: D2 PAM-1, D2 ag-2, D2 antagonist)
CCOC(=O)c1c(C)oc2c1cc(O)c1ccccc12	D2 PAM-2 58
CC(=O)c1ccc(Nc2nc3ccccc3nc2-n2nc(C)cc2C)cc1	none (no result: D2 ag-1, D2 PAM-2, D2 antagonist)
COc1ccc(S(=O)(=O)N2CCCCCC2)cc1C(=O)N(C)Cc1ccc(Cl)cc1Cl	D2 antagonist 46.9
Cc1cccc(C(=O)O/N=C(/c2ccccc2)c2ccncc2)c1	D2 ag-1 inconclusive, D2 PAM-2 63
O=C(O)/C=C/c1ccc(-c2cccc(C(F)(F)F)c2)o1	D2 PAM-1 43
CCCn1c2ccccc2c2cnn(CC(=O)N(CCCOC)Cc3ccco3)c(=O)c21	none (no result: D2 ag-1, D2 PAM-2, D2 antagonist)
COc1ccc(Cl)cc1NC(=O)C(C)N1CCN(C/C=C/c2ccccc2)CC1 (centres undefined)	none
Cn1c(CN2CCCCC2)nc2cc(NC(=O)c3ccc(Cl)cc3)ccc21	D2 ag-2 33!, D2 antagonist 31
CCOC(=O)C1CCN(CC(O)COc2ccc(C(C)(C)C)cc2)CC1 (centres undefined)	D2 ag-1 inconclusive
CCN(CC)S(=O)(=O)c1cccc(NC(=O)COC(=O)C2=COCCO2)c1	D2 antagonist 30
O=C(COC(=O)CNS(=O)(=O)c1ccc2ccccc2c1)Nc1ccccc1Sc1ccccc1	D2 ag-2 34
Cc1ccc(CN2CCN(/N=C/c3cccn3C)CC2)c(C)c1	D2 antagonist 51
CN1CCN(C2Cc3cc(F)ccc3Sc3ccc(Cl)cc32)CC1 (centres undefined)	none (no result: D2 PAM-1, D2 ag-2, D2 antagonist)
C=CCNCCCOc1ccc(C(C)(C)c2ccccc2)cc1	none
COc1ccccc1N(CC(=O)Nc1ccc2c(c1)OCO2)S(=O)(=O)c1ccc(C)cc1	none (no result: D2 ag-1, D2 PAM-2, D2 antagonist)
CS(=O)(=O)N(Cc1ccccc1)c1ccc(C(=O)Nc2ccc(Cl)cc2)cc1	none (no result: D2 ag-1, D2 PAM-2, D2 antagonist)
Cc1cc(NC(=O)CS(=O)(=O)c2ccc(F)cc2)no1	none
Cc1c(C)c2ccc(OCC(=O)Nc3ccccn3)cc2oc1=O	D2 antagonist 36
COCC(=O)Nc1ccc(OC)c(Cl)c1	D2 antagonist 37
